Test [1] concerns the target Mast/stem cell growth factor receptor Kit (Homo sapiens) (UniProt P10721). Conditions: at 1 µM.
Test [2] has as its system Mast/stem cell growth factor receptor Kit (Homo sapiens), P10721 [D816V]. Conditions: at 0.1 µM.
For test [3] the test system is unchanged. Conditions: at 1 µM.
In test [4] the test system is Mast/stem cell growth factor receptor Kit (Homo sapiens), P10721 [T670I]. The settings on record: at 0.1 µM.
The test system is the same in test [5]. Conditions: at 1 µM.
Test [6] deals with Mast/stem cell growth factor receptor Kit (Homo sapiens), P10721 [V560G]. Conditions: at 0.1 µM.
Test [7] has the same test system. Conditions: at 1 µM.
Test [8] has as its target Tyrosine-protein kinase Lck (Homo sapiens) (UniProt P06239). Conditions: at 0.1 µM.
The target is the same in test [9]. Conditions: at 1 µM.
Test [10] addresses Leukocyte tyrosine kinase receptor (Homo sapiens) (UniProt P29376). Conditions: at 0.1 µM.
Test [11] has the same target. The settings on record: at 1 µM.
For test [12], the target named is Tyrosine-protein kinase Lyn (Homo sapiens) (UniProt P07948). Conditions: at 0.1 µM.
Test [13] has the same target. Conditions: at 1 µM.
The target is the same in test [14]. Conditions: at 0.1 µM. This is another data set of the same source.
The target is the same in test [15]. The settings on record: at 1 µM. This is another data set of the same source.
The target in test [16] is T1, Tyrosine-protein kinase Mer (Homo sapiens) (UniProt Q12866).
T1 sequence (whole entry): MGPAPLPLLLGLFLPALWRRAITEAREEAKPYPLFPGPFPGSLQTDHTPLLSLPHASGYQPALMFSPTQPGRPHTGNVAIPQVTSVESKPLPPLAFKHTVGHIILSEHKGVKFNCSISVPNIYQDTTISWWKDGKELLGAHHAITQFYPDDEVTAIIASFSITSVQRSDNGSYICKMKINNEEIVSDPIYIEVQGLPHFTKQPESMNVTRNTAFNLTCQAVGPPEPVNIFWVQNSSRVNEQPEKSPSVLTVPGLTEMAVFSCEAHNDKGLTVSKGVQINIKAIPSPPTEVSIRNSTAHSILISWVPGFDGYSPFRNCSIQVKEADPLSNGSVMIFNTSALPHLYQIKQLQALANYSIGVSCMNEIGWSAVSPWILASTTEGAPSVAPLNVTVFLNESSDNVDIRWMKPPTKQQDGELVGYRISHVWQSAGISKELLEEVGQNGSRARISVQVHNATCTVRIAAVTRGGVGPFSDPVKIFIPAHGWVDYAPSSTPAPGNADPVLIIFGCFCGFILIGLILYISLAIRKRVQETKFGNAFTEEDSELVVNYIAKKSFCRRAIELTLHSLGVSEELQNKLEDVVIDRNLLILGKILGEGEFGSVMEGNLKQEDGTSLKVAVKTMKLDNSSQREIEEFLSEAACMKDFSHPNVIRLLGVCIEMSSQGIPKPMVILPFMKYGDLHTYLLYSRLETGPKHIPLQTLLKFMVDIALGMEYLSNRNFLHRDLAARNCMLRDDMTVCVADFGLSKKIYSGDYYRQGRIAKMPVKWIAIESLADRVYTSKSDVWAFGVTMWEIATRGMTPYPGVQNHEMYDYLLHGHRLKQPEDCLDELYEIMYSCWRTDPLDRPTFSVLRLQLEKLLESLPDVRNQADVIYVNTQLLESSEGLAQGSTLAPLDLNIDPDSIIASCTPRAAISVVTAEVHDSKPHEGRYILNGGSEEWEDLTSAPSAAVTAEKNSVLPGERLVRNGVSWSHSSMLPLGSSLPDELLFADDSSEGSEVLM
Conditions: at 0.1 µM.

Test [17] has as its target T1, Tyrosine-protein kinase Mer (Homo sapiens). The settings on record: at 1 µM.
In test [18] the target is Hepatocyte growth factor receptor (Homo sapiens) (UniProt P08581). The settings on record: at 0.1 µM.
The target is the same in test [19]. Conditions: at 1 µM.
In test [20] the target is T2, Muscle, skeletal receptor tyrosine-protein kinase (Homo sapiens) (UniProt O15146).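 Also: values are mean inhibition of MuSK from the GSK PKIS kinase screening panel.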
T2 sequence (whole entry): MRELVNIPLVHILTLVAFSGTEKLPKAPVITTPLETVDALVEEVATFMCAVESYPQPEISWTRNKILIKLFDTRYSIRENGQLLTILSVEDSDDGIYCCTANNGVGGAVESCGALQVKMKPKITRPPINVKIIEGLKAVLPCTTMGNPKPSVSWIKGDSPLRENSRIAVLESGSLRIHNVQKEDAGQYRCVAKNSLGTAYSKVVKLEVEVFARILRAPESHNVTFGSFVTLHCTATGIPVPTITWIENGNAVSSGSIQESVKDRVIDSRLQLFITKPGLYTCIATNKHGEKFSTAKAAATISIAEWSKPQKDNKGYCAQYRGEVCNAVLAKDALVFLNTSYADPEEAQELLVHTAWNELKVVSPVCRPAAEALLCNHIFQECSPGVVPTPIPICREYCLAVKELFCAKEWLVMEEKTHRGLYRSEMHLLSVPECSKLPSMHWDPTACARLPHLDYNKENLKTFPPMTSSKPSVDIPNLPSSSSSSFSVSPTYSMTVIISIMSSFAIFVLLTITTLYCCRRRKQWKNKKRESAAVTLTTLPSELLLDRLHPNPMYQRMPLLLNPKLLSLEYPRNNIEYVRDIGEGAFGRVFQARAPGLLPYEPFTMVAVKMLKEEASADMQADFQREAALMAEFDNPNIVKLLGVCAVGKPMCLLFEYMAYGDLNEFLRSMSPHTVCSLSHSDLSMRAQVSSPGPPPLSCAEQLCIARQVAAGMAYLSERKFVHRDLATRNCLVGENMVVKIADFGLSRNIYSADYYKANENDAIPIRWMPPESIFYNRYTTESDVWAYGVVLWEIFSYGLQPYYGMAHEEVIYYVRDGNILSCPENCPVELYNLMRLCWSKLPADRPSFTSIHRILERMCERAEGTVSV
The settings on record: at 0.1 µM.

Chain of Mast/stem cell growth factor receptor Kit (Homo sapiens), P10721 [T670I] (P10721 whole entry T670I): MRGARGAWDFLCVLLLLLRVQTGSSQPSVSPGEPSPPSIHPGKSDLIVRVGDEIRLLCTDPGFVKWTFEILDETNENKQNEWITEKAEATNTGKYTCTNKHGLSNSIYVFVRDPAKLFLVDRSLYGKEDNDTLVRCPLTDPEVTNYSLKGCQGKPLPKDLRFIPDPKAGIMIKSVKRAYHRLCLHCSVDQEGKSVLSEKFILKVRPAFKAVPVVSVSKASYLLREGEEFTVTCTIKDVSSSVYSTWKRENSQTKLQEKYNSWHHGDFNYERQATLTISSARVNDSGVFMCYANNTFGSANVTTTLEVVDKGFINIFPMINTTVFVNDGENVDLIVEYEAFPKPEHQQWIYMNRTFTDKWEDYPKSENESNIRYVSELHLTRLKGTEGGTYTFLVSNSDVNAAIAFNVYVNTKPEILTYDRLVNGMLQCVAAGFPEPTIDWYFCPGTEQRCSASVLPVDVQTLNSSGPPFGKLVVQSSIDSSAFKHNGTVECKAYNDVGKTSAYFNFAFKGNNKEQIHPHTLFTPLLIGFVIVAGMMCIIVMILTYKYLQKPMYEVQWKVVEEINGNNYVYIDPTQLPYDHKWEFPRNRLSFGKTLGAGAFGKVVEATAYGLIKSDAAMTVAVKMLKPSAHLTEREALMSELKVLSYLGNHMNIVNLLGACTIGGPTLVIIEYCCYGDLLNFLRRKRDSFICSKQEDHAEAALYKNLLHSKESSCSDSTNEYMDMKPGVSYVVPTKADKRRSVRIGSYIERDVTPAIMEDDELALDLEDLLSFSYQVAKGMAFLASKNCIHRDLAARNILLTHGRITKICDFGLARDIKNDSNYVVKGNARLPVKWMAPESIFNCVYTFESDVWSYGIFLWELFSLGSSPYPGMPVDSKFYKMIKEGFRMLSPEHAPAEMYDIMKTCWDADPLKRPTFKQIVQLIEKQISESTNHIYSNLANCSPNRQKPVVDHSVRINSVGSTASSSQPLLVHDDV
Chain of Tyrosine-protein kinase Lck (Homo sapiens) (P06239 2-509 limits assumed): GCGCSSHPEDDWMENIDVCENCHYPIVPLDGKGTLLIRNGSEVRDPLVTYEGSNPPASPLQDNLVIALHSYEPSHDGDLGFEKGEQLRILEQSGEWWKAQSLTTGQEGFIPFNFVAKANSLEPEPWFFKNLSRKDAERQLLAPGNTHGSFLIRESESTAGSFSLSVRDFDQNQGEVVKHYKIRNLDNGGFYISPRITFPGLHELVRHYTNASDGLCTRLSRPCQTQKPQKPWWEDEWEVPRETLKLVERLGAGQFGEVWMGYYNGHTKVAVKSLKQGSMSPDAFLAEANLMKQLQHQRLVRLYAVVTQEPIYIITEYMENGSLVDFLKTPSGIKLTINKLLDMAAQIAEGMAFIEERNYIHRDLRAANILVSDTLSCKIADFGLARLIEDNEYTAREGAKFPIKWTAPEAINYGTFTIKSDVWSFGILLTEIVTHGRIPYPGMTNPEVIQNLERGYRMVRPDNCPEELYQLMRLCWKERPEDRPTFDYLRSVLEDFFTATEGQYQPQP
Chain of Mast/stem cell growth factor receptor Kit (Homo sapiens), P10721 [D816V] (P10721 whole entry D816V): as the sequence (P10721 whole entry T670I) above, with I670T, D816V counted along it
Chain of Mast/stem cell growth factor receptor Kit (Homo sapiens) (P10721 whole entry): as the sequence (P10721 whole entry T670I) above, with I670T counted along it
Chain of Hepatocyte growth factor receptor (Homo sapiens) (P08581 whole entry): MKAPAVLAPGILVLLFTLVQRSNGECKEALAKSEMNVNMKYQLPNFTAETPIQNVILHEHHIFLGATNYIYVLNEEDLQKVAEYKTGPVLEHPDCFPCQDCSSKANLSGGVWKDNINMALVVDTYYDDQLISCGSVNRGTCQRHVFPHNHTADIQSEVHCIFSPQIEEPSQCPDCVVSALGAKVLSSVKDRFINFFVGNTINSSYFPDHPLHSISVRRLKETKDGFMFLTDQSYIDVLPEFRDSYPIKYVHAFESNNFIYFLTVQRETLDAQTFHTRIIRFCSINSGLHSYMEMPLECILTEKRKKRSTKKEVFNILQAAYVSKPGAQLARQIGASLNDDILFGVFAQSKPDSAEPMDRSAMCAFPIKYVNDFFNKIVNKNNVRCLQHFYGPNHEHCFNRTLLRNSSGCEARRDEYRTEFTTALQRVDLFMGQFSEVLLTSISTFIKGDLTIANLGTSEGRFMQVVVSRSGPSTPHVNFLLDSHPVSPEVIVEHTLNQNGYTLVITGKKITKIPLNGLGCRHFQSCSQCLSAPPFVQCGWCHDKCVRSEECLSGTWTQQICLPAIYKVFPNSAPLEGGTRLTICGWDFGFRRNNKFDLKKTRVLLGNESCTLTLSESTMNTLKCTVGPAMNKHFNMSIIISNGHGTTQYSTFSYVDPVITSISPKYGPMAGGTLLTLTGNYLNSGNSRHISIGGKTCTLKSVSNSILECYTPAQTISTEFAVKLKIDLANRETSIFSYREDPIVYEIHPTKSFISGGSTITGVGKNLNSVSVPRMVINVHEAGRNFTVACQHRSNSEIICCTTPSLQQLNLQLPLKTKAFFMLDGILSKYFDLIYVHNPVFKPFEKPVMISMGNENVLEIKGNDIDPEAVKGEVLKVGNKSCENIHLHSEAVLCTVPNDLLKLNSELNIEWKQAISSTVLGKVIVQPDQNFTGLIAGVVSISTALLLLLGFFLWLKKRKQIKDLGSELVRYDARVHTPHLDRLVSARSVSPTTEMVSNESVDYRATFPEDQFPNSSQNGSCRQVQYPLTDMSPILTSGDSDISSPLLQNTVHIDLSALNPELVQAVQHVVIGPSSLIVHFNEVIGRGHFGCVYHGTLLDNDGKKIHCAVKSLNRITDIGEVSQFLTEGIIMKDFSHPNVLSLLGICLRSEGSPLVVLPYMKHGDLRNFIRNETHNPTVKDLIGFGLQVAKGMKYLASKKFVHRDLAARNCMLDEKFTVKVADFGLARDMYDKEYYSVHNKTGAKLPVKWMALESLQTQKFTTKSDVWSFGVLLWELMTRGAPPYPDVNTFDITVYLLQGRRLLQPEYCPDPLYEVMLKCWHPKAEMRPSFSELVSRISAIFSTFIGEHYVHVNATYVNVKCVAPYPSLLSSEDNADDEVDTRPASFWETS
Chain of Tyrosine-protein kinase Lyn (Homo sapiens) (P07948 2-512 limits assumed): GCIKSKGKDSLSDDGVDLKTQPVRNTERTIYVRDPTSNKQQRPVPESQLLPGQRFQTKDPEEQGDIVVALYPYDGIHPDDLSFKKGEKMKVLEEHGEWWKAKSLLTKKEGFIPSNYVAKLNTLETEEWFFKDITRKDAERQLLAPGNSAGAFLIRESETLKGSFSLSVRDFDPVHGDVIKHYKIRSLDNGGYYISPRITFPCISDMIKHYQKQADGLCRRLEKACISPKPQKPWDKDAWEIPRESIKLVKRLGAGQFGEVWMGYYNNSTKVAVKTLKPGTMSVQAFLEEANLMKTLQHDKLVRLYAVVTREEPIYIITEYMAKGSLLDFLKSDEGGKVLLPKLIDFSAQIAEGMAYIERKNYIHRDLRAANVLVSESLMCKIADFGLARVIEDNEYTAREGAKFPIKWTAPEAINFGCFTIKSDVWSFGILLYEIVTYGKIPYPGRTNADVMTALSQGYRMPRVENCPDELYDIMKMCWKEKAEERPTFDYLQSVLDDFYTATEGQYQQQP
Chain of Mast/stem cell growth factor receptor Kit (Homo sapiens), P10721 [V560G] (P10721 whole entry V560G): as the sequence (P10721 whole entry T670I) above, with V560G, I670T counted along it
Chain of Leukocyte tyrosine kinase receptor (Homo sapiens) (P29376 whole entry): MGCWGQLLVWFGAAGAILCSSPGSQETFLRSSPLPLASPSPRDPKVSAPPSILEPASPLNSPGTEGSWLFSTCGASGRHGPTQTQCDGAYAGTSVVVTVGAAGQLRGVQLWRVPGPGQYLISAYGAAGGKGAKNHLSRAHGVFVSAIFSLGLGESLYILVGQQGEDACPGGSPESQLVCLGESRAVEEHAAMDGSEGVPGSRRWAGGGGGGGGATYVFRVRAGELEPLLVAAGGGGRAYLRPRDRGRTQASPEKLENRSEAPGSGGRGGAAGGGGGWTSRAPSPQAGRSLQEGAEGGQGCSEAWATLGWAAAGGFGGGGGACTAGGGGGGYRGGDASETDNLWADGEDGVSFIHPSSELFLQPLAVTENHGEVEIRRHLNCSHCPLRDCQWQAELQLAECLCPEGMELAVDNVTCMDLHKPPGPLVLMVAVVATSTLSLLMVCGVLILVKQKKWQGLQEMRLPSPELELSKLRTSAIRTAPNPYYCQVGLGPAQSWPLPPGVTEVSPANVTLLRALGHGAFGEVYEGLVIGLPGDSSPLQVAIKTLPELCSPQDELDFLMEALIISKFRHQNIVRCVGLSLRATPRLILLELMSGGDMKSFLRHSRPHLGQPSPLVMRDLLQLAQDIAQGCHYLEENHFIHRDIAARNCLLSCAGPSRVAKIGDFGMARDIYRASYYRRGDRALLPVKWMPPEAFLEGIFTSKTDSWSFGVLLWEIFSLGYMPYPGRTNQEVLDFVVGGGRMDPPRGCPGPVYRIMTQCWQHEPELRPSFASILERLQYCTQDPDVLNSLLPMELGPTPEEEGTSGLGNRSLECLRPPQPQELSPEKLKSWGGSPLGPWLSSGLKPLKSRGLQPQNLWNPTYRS

As for `C/C(Nc1ccc(S(N)(=O)=O)cc1)=C1/C(=O)Nc2ccccc21`, the inhibition is 90.9% in test [1]; -0.26% in test [2]; -1.16% in test [3]; 21% in test [4]; 82.5% in [5]; 3.94% in [6]. The inhibition is 22.4% in [7]; -1.24% in test [8]; 4.22% in test [9]; 1.12% in test [10]; 9.41% in test [11]; 1.53% in [12]. Further, the inhibition was 8.14% in [13]; 0.71% in test [14]; 6.94% in [15]; 0.6% in test [16]; 9.21% in test [17]; 3.68% in test [18]. Further, the results for the inhibition in test [19] and in test [20] were 9.39% and 3.8%, respectively.

For `Fc1ccc(-c2ncn(C3CCNCC3)c2-c2ccnc(Oc3ccc(F)c(F)c3)n2)cc1`, the inhibition in test [1] is 5.24%; in [2], 5.58%; in test [3], 2.5%; in test [4], 1.57%; in test [5], 1.83%; in [6], -1.36%. For the same compound, the inhibition in test [7] was 0.87%; in [8] it was -1.59%; in test [9], -1.94%; in test [10] it was 2.84%; in test [11], 2.29%; in [12], 3.84%. The inhibition in test [13] was found to be 3.75%; in test [14], 2.34%; in [15] it was 2.48%; in test [16], 1.13%; in test [17] it was 1.39%; in test [18] it was 7.87%. In addition, the inhibition is 4.17% in test [19] and 2.92% in [20].

As to `O=C(Nc1n[nH]c2cc(-c3ccccc3)ccc12)C1CC1`, the inhibition in test [1] is 7.38%; in [2], 3.94%; in test [3], 8.12%; in test [4], 4.34%; in test [5] it was 4.01%; in test [6] it was 1.4%. Moreover, the inhibition in [7] stood at 3.87%; in [8], 2.21%; in [9], 6.66%; in [10] it was 3.88%; in [11], 9.93%; in test [12], 5.94%. Moreover, the inhibition is 9.06% in test [13]; 2.77% in test [14]; 5.33% in [15]; 1.8% in test [16]; 5.12% in test [17]; 0.84% in test [18]. Also, the inhibition is 5.86% in [19] and -0.17% in test [20].

In the case of `Cc1ccc(NC(=O)c2ccoc2)cc1-c1ccc(C(=O)NCC2CC2)cc1`, the inhibition in test [1] turned out to be 0.22%; in test [2] it was 3.87%; in test [3], 3.1%; in test [4], 1.06%; in test [5] it was 1.82%; in test [6], 0.04%. Moreover, the inhibition in test [7] was -1.21%; in [8] it was 2.02%; in [9], 3.87%; in test [10], 2.79%; in test [11] it was 3.16%; in test [12], 3.73%. For the same compound, the inhibition worked out at 3.68% in [13]; 3.72% in test [14]; 4.12% in test [15]; 1.1% in [16]; 1.81% in test [17]; 11.4% in test [18]. The inhibition in test [19] was found to be 0.85%; in [20] it was 0.54%.

As for `CS(=O)(=O)CCNCc1cc(-c2cc3c(Nc4ccc(OCc5cccc(F)c5)c(Cl)c4)ncnc3s2)cs1`, the inhibition in test [1] was 8.47%; in test [2], 2.03%; in test [3], 6.26%; in [4], 2.2%; in test [5], 5.07%; in test [6], -1.18%. In addition, the inhibition came out at 0.47% in [7]; 2.76% in [8]; 4.18% in test [9]; 6.05% in test [10]; 6.25% in [11]; 5.45% in test [12]. For the same compound, the inhibition in test [13] was 6.19%; in test [14] it was 2.93%; in [15], 6.07%; in [16], 4.4%; in test [17], 8.06%; in [18] it was 7.8%. For the same compound, the results for the inhibition in test [19] and in [20] were 6.72% and 2.43%, respectively.

Take `COc1cc(N2CCN(C(C)C)CC2)ccc1Nc1nc(Nc2ccc(F)cc2C(=O)NC[C@@H](O)CO)c2cc[nH]c2n1`: the inhibition in test [1] is 6.9%; in test [2], 4.14%; in [3], 7.71%; in [4], 3.52%; in [5] it was 4.77%; in test [6] it was -2.07%. The inhibition in [7] was -1.61%; in [8] it was -1.06%; in test [9] it was -2.81%; in [10], 55.2%; in test [11], 88.7%; in [12] it was 4.36%. For the same compound, the inhibition in test [13] is 9.54%; in test [14] it was 2.42%; in [15] it was 7%; in test [16], 0.94%; in test [17] it was 3.95%; in [18] it was -1.77%. For the same compound, the inhibition in [19] came to 3.3%; in test [20] it was 1.43%.

By inhibition is commonly meant the change of the read-out against control, counted positive when it falls.

These data come from ChEMBL document CHEMBL1961873, “Compounds: GSK PKIS; Assays: Nanosyn kinase panel” (2012).
